Two compounds from ChEMBL document CHEMBL1961873, “Compounds: GSK PKIS; Assays: Nanosyn kinase panel” (2012) can be followed below.

Test [1] has as its target T1, Inhibitor of nuclear factor kappa-B kinase subunit epsilon (Homo sapiens) (UniProt Q14164).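 Also: reported values are averaged percent inhibition figures against human IKKε.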
T1 sequence (whole entry): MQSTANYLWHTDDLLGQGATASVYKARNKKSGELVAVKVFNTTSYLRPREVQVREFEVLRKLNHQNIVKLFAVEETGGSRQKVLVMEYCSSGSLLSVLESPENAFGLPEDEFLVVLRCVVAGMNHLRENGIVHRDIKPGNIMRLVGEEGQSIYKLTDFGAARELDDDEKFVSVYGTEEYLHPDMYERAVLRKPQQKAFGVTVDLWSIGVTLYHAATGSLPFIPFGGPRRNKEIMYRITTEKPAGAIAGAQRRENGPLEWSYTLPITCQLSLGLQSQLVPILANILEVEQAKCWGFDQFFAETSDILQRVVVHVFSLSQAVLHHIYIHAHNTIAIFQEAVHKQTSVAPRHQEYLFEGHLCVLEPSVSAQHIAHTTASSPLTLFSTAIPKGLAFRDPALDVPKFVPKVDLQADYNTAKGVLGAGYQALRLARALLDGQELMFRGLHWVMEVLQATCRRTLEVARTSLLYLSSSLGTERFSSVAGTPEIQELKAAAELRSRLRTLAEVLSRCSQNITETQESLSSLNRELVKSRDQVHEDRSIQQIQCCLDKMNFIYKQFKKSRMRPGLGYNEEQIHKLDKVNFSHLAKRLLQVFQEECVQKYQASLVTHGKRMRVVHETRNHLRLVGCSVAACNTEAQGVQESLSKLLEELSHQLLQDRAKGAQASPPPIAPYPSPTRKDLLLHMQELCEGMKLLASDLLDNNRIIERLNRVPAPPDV
The note with it: at 1 µM.

The target in test [2] is T2, Serine/threonine-protein kinase Nek1 (Homo sapiens) (UniProt Q96PY6).
T2 sequence (whole entry): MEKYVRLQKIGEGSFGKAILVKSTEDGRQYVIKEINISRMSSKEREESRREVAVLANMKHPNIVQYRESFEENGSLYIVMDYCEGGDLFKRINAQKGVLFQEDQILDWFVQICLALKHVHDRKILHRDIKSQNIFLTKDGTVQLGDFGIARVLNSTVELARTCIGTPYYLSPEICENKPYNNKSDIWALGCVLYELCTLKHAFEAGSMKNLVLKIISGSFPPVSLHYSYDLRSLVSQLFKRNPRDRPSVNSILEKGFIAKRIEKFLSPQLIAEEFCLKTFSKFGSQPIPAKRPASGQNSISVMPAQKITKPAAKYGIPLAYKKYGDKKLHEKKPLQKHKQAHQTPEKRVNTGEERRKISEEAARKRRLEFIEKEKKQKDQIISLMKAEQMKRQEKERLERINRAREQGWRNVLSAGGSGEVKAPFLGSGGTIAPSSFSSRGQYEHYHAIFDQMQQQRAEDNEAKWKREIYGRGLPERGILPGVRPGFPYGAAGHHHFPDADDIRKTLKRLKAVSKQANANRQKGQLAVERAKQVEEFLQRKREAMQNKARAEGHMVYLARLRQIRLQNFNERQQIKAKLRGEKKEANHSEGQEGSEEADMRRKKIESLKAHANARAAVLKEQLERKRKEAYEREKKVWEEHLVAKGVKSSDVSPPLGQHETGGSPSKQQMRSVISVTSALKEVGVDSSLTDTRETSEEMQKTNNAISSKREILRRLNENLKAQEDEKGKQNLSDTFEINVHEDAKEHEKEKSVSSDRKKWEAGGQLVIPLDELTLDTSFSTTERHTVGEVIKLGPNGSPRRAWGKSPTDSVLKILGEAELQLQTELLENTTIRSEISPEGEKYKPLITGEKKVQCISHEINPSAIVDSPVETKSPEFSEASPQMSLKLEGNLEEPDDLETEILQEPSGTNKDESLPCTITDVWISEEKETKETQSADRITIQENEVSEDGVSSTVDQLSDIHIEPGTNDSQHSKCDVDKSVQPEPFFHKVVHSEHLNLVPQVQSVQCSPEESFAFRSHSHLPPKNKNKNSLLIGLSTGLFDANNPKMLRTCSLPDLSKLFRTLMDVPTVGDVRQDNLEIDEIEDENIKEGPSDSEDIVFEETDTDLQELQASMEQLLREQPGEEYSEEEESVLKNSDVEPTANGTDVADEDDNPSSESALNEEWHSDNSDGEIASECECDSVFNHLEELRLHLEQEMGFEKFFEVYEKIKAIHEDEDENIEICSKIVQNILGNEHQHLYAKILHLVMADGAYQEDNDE
The note with it: at 0.1 µM.

Test [3] deals with T2, Serine/threonine-protein kinase Nek1 (Homo sapiens). The note with it: at 1 µM.
Test [4] deals with T3, Serine/threonine-protein kinase Nek2 (Homo sapiens) (UniProt P51955).
T3 sequence (whole entry): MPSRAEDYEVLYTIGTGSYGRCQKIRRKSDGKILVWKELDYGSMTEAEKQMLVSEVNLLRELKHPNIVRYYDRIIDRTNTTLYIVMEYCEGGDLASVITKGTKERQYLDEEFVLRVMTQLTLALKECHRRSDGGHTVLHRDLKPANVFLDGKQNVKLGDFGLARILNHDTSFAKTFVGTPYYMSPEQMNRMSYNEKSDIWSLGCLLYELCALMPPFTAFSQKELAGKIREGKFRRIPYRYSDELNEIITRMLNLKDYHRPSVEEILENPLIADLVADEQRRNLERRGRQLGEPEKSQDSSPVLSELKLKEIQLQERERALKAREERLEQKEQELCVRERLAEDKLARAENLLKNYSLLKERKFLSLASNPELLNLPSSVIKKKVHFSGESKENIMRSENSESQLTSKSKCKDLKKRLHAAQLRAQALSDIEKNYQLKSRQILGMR
The conditions noted are these: at 0.1 µM.

Test [5] has as its target T3, Serine/threonine-protein kinase Nek2 (Homo sapiens). The note with it: at 1 µM.
Test [6] addresses Serine/threonine-protein kinase Nek6 (Homo sapiens) (UniProt Q9HC98). The note with it: at 0.1 µM.
Test [7] has the same target. The note with it: at 1 µM.
Test [8] concerns the target Serine/threonine-protein kinase Nek7 (Homo sapiens) (UniProt Q8TDX7). The note with it: at 0.1 µM.
Test [9] has the same target. The conditions noted are these: at 1 µM.
Test [10] has as its target T4, Serine/threonine-protein kinase Nek9 (Homo sapiens) (UniProt Q8TD19).
T4 sequence (whole entry): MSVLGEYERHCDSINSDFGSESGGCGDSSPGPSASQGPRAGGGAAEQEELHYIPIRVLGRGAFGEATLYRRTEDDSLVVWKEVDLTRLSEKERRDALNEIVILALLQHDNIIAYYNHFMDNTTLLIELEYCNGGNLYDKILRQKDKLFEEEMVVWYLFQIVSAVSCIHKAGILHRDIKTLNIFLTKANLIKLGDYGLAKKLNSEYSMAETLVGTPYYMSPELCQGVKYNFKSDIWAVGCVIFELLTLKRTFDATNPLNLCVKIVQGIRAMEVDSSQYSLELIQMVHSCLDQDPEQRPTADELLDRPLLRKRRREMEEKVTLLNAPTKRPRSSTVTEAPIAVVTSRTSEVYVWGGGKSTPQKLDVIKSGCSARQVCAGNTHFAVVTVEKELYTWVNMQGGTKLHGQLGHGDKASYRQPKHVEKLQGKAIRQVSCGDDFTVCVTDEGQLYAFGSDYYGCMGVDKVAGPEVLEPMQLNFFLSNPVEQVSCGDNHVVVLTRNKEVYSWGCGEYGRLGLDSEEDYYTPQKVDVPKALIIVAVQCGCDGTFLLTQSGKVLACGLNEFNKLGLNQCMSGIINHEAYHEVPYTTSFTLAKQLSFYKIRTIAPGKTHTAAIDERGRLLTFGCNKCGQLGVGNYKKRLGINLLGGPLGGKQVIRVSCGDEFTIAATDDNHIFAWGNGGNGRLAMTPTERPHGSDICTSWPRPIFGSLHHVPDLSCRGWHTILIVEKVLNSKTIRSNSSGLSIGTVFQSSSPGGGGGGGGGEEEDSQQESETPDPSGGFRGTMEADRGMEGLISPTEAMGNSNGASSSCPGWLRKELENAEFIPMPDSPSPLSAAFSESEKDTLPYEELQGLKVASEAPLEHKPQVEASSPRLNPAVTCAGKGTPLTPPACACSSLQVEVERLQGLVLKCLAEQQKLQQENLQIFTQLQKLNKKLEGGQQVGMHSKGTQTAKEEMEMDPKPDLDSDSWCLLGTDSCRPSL
The conditions noted are these: at 0.1 µM.

In test [11] the target is T4, Serine/threonine-protein kinase Nek9 (Homo sapiens). The conditions noted are these: at 1 µM.
In test [12] the target is Serine/threonine-protein kinase PLK1 (Homo sapiens) (UniProt P53350). The conditions noted are these: at 0.1 µM.
Serine/threonine-protein kinase PLK1 (Homo sapiens), sequence (P53350 whole entry): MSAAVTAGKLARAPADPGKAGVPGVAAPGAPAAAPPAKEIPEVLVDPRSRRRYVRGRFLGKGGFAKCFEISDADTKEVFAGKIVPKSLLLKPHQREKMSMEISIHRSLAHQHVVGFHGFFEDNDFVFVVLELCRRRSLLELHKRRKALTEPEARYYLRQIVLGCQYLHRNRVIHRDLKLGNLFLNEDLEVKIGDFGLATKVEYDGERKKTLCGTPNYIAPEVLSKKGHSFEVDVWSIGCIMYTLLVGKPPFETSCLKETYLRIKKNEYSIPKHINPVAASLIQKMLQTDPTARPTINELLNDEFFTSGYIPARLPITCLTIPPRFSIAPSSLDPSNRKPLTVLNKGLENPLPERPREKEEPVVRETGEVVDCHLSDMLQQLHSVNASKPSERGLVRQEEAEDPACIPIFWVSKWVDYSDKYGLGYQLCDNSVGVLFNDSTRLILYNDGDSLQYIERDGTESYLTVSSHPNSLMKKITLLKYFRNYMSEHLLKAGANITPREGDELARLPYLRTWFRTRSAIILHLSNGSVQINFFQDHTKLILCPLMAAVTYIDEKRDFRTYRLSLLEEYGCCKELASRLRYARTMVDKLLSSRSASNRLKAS
The target is the same in test [13]. The note with it: at 1 µM.
In test [14] the target is T5, Dual specificity protein kinase TTK (Homo sapiens) (UniProt P33981).
T5 sequence (whole entry): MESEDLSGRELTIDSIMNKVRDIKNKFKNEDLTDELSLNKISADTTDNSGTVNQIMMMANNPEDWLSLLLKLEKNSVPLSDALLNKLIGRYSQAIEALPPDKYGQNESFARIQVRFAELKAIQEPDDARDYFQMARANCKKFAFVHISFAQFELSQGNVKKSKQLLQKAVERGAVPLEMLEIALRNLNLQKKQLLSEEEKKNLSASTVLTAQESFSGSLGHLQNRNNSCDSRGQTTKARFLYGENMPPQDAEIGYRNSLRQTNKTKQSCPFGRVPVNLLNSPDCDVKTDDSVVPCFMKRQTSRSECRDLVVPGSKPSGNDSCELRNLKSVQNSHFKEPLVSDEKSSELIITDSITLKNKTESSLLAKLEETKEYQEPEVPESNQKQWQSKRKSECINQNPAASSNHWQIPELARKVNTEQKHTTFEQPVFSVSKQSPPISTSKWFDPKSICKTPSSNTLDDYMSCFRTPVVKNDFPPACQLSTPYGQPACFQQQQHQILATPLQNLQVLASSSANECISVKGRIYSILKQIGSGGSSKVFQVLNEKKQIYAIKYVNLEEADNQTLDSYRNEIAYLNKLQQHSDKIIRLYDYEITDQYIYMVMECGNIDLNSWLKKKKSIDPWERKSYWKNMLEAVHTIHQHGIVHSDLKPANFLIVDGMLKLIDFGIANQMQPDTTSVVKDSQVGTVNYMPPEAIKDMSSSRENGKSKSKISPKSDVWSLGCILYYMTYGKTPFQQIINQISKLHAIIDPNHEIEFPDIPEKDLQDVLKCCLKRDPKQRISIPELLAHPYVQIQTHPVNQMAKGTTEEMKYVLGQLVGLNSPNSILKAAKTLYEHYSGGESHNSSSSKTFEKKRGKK
The note with it: at 0.1 µM.

Test [15] concerns T6, Receptor-type tyrosine-protein kinase FLT3 (Homo sapiens), P36888 [D835Y].
T6 sequence (whole entry): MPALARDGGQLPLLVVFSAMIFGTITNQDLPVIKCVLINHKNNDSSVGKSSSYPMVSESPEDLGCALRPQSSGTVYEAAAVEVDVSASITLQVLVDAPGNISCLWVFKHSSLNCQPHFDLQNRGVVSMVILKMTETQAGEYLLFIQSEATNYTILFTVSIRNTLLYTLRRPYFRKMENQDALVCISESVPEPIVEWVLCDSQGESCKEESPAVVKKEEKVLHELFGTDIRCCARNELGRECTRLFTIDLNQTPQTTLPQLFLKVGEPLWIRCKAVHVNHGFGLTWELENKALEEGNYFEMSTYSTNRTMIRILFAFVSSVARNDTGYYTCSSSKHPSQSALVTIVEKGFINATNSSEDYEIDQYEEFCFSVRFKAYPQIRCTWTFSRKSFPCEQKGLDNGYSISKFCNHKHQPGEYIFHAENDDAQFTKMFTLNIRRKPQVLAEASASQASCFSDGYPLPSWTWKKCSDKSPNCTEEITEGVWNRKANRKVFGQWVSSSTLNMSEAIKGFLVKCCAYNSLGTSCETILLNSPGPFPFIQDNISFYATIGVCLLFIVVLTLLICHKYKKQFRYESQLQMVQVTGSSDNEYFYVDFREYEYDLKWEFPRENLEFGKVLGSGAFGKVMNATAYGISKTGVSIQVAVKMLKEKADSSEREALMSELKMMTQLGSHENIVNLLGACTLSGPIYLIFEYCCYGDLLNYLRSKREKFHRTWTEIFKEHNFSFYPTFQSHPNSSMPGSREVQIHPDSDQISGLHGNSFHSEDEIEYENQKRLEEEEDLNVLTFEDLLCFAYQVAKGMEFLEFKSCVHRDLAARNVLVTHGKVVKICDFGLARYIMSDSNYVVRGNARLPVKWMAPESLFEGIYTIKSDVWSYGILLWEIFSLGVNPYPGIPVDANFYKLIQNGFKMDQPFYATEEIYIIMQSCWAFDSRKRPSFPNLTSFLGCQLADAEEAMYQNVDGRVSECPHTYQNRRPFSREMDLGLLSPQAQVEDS
The conditions noted are these: at 1 µM.

Test [16] addresses Vascular endothelial growth factor receptor 3 (Homo sapiens) (UniProt P35916). The conditions noted are these: at 0.1 µM.
The target is the same in test [17]. The conditions noted are these: at 1 µM.
Test [18] addresses Macrophage colony-stimulating factor 1 receptor (Homo sapiens) (UniProt P07333). The note with it: at 0.1 µM.
Test [19] shares this target. The note with it: at 1 µM.
For test [20], the target named is Tyrosine-protein kinase Fyn (Homo sapiens) (UniProt P06241). The conditions noted are these: at 0.1 µM.
Tyrosine-protein kinase Fyn (Homo sapiens), sequence (P06241 2-537 limits assumed): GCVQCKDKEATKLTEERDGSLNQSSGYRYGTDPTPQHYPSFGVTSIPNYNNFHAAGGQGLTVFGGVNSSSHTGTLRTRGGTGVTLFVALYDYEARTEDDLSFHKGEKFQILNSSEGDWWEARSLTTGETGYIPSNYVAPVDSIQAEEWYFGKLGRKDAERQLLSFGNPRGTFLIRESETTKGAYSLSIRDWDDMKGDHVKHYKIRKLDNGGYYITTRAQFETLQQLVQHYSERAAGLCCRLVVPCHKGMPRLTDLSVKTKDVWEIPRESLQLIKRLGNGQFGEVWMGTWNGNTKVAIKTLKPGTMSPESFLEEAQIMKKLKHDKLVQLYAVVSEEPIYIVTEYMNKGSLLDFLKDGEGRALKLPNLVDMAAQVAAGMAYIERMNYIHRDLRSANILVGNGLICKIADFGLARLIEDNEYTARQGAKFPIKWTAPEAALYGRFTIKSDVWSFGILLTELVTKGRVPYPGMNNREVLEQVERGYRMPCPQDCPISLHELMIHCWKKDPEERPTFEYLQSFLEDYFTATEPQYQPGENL

Vascular endothelial growth factor receptor 3 (Homo sapiens), sequence (P35916 whole entry): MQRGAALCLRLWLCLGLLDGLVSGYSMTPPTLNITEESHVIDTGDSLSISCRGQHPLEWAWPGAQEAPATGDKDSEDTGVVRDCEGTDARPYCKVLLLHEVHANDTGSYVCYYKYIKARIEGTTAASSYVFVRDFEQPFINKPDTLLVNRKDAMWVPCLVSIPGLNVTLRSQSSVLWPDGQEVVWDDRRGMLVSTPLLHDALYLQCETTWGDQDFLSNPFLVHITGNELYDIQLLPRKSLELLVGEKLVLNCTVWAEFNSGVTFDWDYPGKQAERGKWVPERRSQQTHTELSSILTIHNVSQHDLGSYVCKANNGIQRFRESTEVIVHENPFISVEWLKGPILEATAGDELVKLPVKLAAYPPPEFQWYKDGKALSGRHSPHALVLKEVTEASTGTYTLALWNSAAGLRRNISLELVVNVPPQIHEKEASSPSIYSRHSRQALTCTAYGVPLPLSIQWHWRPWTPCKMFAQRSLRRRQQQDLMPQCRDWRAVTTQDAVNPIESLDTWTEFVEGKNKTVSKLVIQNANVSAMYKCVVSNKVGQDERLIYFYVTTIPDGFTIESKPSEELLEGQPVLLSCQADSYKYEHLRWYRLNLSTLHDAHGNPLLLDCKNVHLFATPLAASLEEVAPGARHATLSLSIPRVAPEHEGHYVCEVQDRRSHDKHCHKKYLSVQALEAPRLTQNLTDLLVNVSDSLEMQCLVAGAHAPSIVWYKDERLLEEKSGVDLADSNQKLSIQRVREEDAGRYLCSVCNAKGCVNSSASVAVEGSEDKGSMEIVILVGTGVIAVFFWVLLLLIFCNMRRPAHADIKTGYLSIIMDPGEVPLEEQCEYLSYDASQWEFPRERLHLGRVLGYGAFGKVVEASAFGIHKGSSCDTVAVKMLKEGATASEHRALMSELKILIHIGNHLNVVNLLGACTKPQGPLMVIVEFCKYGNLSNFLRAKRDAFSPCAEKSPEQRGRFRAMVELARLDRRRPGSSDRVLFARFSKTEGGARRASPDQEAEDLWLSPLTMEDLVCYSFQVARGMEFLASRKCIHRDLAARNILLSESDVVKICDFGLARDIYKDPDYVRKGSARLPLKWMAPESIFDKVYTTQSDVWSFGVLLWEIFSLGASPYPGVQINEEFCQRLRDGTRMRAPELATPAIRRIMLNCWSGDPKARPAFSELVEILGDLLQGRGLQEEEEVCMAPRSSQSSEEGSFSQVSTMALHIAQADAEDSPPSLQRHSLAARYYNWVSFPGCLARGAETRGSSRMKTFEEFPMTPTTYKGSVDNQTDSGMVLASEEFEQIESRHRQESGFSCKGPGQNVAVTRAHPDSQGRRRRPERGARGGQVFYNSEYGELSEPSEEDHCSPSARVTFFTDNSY
Macrophage colony-stimulating factor 1 receptor (Homo sapiens), sequence (P07333 whole entry): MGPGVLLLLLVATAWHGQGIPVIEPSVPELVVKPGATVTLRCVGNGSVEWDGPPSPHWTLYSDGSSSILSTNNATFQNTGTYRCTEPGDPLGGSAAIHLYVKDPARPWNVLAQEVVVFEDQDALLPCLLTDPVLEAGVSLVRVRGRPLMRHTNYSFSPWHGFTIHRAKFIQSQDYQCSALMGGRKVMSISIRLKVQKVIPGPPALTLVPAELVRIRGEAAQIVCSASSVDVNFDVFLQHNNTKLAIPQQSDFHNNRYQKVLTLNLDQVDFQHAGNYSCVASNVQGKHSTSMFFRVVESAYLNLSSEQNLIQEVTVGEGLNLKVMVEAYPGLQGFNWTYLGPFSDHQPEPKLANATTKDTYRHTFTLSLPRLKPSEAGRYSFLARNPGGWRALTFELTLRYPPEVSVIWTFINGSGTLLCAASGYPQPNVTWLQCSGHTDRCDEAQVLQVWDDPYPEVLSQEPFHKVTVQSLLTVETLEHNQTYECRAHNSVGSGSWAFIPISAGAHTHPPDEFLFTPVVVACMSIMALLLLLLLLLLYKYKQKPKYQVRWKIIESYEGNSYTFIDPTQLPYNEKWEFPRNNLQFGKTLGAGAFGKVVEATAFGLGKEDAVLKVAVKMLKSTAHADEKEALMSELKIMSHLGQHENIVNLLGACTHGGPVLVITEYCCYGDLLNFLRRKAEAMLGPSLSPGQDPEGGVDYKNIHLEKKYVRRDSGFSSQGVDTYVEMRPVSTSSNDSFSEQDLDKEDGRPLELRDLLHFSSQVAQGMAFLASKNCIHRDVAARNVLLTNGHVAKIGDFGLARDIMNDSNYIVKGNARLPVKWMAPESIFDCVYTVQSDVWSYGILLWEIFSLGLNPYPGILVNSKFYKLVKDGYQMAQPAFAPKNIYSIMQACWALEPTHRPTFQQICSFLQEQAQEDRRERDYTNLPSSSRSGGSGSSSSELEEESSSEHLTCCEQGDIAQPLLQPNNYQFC
Serine/threonine-protein kinase Nek6 (Homo sapiens), sequence (Q9HC98 whole entry): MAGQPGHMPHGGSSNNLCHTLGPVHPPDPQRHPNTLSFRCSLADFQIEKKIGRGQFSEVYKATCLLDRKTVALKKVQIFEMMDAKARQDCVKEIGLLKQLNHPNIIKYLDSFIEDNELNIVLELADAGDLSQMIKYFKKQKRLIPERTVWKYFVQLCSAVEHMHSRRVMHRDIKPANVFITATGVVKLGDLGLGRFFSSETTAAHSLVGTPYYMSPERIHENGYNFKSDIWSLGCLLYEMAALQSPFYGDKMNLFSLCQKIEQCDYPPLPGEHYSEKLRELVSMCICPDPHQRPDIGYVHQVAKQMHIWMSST
Serine/threonine-protein kinase Nek7 (Homo sapiens), sequence (Q8TDX7 whole entry, looked up): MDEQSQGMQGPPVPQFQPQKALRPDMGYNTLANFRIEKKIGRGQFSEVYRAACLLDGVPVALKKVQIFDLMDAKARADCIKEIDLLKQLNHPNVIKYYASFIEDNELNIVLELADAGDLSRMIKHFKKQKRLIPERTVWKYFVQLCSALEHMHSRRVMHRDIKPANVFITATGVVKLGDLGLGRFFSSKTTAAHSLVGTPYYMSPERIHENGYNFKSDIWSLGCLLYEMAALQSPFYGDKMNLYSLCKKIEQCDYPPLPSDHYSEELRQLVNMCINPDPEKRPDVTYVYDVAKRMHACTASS

One may read the inhibition as the drop in the measured response relative to a control, in per cent. A low value points to little suppression. Regarding `O=C1Nc2ccccc2/C1=C/Nc1ccc2[nH]c(=O)[nH]c2c1`, the inhibition in test [1] turned out to be 23.3%; in [2], 2.99%; in test [3], 2.85%; in test [4] it was 5.3%; in test [5], 5.56%; in [6], 2.8%. Moreover, the inhibition came out at 4.32% in test [7]; 6.08% in test [8]; 4.96% in test [9]; 9.7% in test [10]; 15.6% in [11]; 5.67% in [12]. Moreover, the inhibition in test [13] amounted to 3.82%; in test [14] it was 15.4%; in test [15] it was 65.9%; in test [16] it was 4.3%; in test [17] it was 26.6%; in test [18] it was 11.9%. Also, the inhibition in [19] is 48.2%; in [20], 4.36%.

Consider `Cc1cc(-c2ccccn2)cc(C)c1/C=C/c1cncc(-c2nn[nH]n2)c1`, for which the inhibition was determined as 5.98% in test [1]; 1.6% in test [2]; 2.75% in test [3]; 5.75% in test [4]; 4.38% in test [5]; 0.78% in test [6]. Moreover, the inhibition was 3.18% in test [7]; 2.68% in test [8]; 7.82% in test [9]; 5.24% in [10]; 5.99% in test [11]; 5.02% in [12]. The inhibition in test [13] amounted to 5.56%; in test [14], 11.3%; in test [15] it was 12%; in [16] it was 9.28%; in [17], 14.4%; in [18], 1.45%. Moreover, the figures for the inhibition in test [19] and in [20] were 12.3% and 4.53%, respectively.
